Measured values reported in PubChem BioAssay (NCI).
Compounds without any hit were thinned out: in the full panel of roughly 83,000, 20% have a hit.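 Assay: single dose, 48 h. Readout: percent growth (0 = no net growth; negative = cell death). Active: <10.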 Unmarked numbers belong to inactive results. The source made the active and inactive calls.

Legend:
Assay in all cases: NCI-60 one-dose screen, 48 h (100 = growth as untreated, 0 = no growth, -100 = all killed)
Details in all cases: 10 µM
SK-MEL-2 melanoma = tested on: SK-MEL-2 melanoma
SN12C renal = tested on: SN12C renal
UO-31 renal = tested on: UO-31 renal
TK-10 renal = tested on: TK-10 renal
ACHN renal = tested on: ACHN renal
CAKI-1 renal = tested on: CAKI-1 renal
A498 renal = tested on: A498 renal
CCRF-CEM leukemia = tested on: CCRF-CEM leukemia
MOLT-4 leukemia = tested on: MOLT-4 leukemia

SMILES | growth (SK-MEL-2 melanoma) | growth (SN12C renal) | growth (UO-31 renal) | growth (TK-10 renal) | growth (ACHN renal) | growth (CAKI-1 renal) | growth (A498 renal) | growth (CCRF-CEM leukemia) | growth (MOLT-4 leukemia)
CCOc1cc(Br)c(C(C)NC(=O)c2cccc(OC)c2)cc1OCC (stereo not given) | 80.9% | 78.8% | 54.7% | 77.8% | 95.7% | 81.6% | 54% | 53.7% | 49.3%
Nc1nc2c(ncn2C2OC3COP(=O)(O)OC4C(COP(=O)(O)OC2C3O)OC(n2cnc3c(N)ncnc32)C4O)c(=O)[nH]1 (stereo not given) | 115% | 106% | 104% | 112% | 105% | 100% | 5.1% (active) | 97.8% | 92.8%
COc1ccc(CSc2nc3cc(OC)c(OC)cc3c(=O)n2-c2ccc(OC)cc2OC)cc1 | 91.5% | 90.1% | 55.4% | 108% | 94% | 68.7% | 58.6% | 92.7% | 79.4%
Oc1ccccc1-c1nnc(Cn2c(Cc3cccc4ccccc34)nc3ccccc32)o1 | 83.1% | 94.5% | 63% | 99.2% | 93.9% | 94.3% | 106% | 99.4% | 90.9%
Cc1cc(OI)c(C(C)C)cc1-c1cc(C(C)C)c(OI)cc1C | 80.7% | 101% | 83.5% | 97.3% | 96% | 95.1% | 85.4% | 98.3% | 86.8%
O=C(NC1CCCC1)c1ccc(N2CCC(NCc3cccc(C(F)(F)F)c3)CC2)cc1 | 108% | 94.2% | 62.3% | 101% | 97.9% | 101% | 92.1% | 75.7% | 70.2%
COc1cc(CSc2nc3ccc(Cl)cc3c(=O)n2-c2ccccc2)cc(OC)c1OC | 77.5% | 76% | 47.8% | 97.7% | 78.9% | 73.9% | 81.7% | 95.1% | 69.8%
CC(=O)Oc1c(C)c(C)c2c(c1C)CCC(C)(CC(=O)OCCCCCCCCCCC[P+](c1ccccc1)(c1ccccc1)c1ccccc1)O2 (stereo not given) | -88.7% (active) | -82.3% (active) | -5.35% (active) | -97% (active) | -95.4% (active) | -76.3% (active) | -20.5% (active) | 3.68% (active) | -23.6% (active)
NCCNc1ccc2cc(-c3nc4ccccc4[nH]3)c(=O)oc2c1 | 106% | 92.2% | 81.7% | 128% | 95.8% | 96.3% | 94.7% | 81.9% | 88.4%
COc1ccc(C(=O)/C=C/c2cc(-c3ccc4c(c3)OCO4)n[nH]2)cc1OC | 84.4% | 60.3% | 44.4% | 62.8% | 76.3% | 38.1% | 41.9% | 21.6% | -9.67% (active)
COc1ccc2nc(C)cc(Nc3ccc(Cl)cc3)c2c1 | 104% | 97.4% | 91.1% | 109% | 105% | 101% | 103% | 94.5% | 110%
COc1cccc2c1C(=O)c1c(O)c3c(c(O)c1C2=O)C[C@@](O)(C(=O)COC(=O)c1cccnc1)C[C@@H]3OC1CC(N)C(O)C(C)O1 (stereo not given in full) | -71.1% (active) | 6.29% (active) | -40.4% (active) | -9.29% (active) | -7.12% (active) | -40.7% (active) | -56.6% (active) | 0.652% (active) | -24.8% (active)
O=C(c1ccccc1)C(Sc1ccccc1)c1ccccc1 (stereo not given) | 62% | 87.7% | 79.9% | 101% | 34.5% | 82.5% | 92.1% | 89.9% | 67%
COc1ccc(-c2cc(/C=C/C(=O)c3ccc(N)cc3)[nH]n2)cc1OC | 80.8% | 35.1% | 27.3% | 39.3% | 50.5% | 31% | 52.8% | 7.41% (active) | 7.23% (active)
Fc1ccc(-c2cc(C(Cl)Cl)no2)cc1 | 116% | 97.6% | 78.7% | 131% | 102% | 84.9% | 99.3% | 93.1% | 108%
